Assay results: PubChem BioAssay
Activity calls are given as the source filed them.

Legend:
[1] = binders of probe aFSTL3 on microarray, primary screen, stem cell growth factor project, biochemical, small-molecule microarray, fluorescence 635/667 (AID 1064); details: higher = more signal;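 also: measures binding of the biotinylated anti-FSTL3 antibody to printed compounds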
[2] = binders from COS7 lysate, DM2A8 probe, primary screen, torsin A project, cell lysate, small-molecule microarray, fluorescence 635/667 (AID 1065); details: higher = more signal, COS7 lysate expressing mutant human TOR1A
[3] = binders of probe aFGF2 on microarray, primary screen, stem cell growth factor project, biochemical, small-molecule microarray, fluorescence 635/667 (AID 1067); details: higher = more signal;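 also: measures binding of biotinylated aFGF2 protein to printed compounds on slides; z-score merges feature fluorescence and signal-to-noise across triplicate slides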
[4] = binders of probe aFGF10 on microarray, primary screen, stem cell growth factor project, biochemical, small-molecule microarray, fluorescence 635/667 (AID 1071); details: higher = more signal;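 also: score merges 667 nm spot intensity and signal to noise from triplicate slides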
[5] = target: Neurogenic locus notch homolog protein 2 (Homo sapiens) (UniProt Q04721); experiment: Notch2 binders on small-molecule microarrays, primary screen, biochemical, small-molecule microarray, 635 nm fluorescence, stem cell growth factors (AID 1073); details: Notch2 binding, higher = more signal
[6] = target: Pro-neuregulin-1, membrane-bound isoform (Homo sapiens) (UniProt Q02297); experiment: NRG1 binders on small-molecule microarrays, primary screen, psychiatric disease protein project, biochemical, small-molecule microarray, fluorescence 635/667 (AID 1075); details: NRG1 binding, 635 nm fluorescence, higher = more signal;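 also: score combines 667 nm spot fluorescence with signal to noise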
[7] = tested on: Neuregulin-1 EGF-like domain; experiment: binders of neuregulin-1 EGF-like domain, primary screen, biochemical, small-molecule microarray, 635 nm fluorescence (AID 1081); details: small-molecule microarray binding, higher = more signal;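 also: binding of the protein to compounds printed on small-molecule microarray slides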
[8] = FRG1 promoter luciferase signal modulators, primary screen, FRG1 inhibition for FSHD, cell-based, C2C12 myotubes, firefly/Renilla luciferase, luminescence (AID 1084); details: higher = more signal, called active from +8 up or from −8 down
[9] = binders of probe aFST on microarray, primary screen, stem cell growth factor project, biochemical, small-molecule microarray, fluorescence 635/667 (AID 1086); details: higher = more signal;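 also: score merges 667 nm fluorescence with signal-to-noise of each printed compound spot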
[10] = binders of probe aHhip on microarray, primary screen, stem cell growth factor project, biochemical, small-molecule microarray, fluorescence 635/667 (AID 1087); details: higher = more signal;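 also: score merges spot fluorescence at 667nm with spot signal to noise ratio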
[11] = tested on: PRMT1 (protein arginine N-methyltransferase 1); experiment: PRMT1 binders on small-molecule microarrays, primary screen, biochemical, small-molecule microarray, 635 nm fluorescence (AID 1088); details: small-molecule microarray binding, higher = more signal;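 also: binding of Prmt1 protein to compounds spotted on small-molecule microarray slides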
[12] = yeast growth modulation, basal conditions, primary screen, YJM789 clinical isolate, OD600, 24 h (AID 1089);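 also: growth of clinical yeast isolate S. cerevisiae YJM 789 seeded 1000 cells per well; test concentration not given here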; details: S. cerevisiae YJM789 growth, higher = more signal, called active from +8 up or from −8 down
[13] = fission yeast growth modulation, primary screen, strain 972, OD600, 24 h, no modulator (AID 1090);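 also: basal condition with compound alone and no growth modifier present; test concentration not given here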; details: S. pombe 972 growth, higher = more signal, called active from +8 up or from −8 down
[14] = S. cerevisiae growth modulation with rapamycin, primary screen, strain BY4716, OD600, 96 h (AID 1091); details: higher = more signal, called active from +8 up or from −8 down; also: test concentration not given here
[15] = target: Torsin-1A-interacting protein 2 (Homo sapiens) (UniProt Q8NFQ8); experiment: LULL1 binders on small-molecule microarray, primary screen, cell lysate, human LULL1 lysate, 635/667 nm fluorescence (AID 1092); details: hLULL1 lysate binding, 635 nm fluorescence, higher = more signal;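 also: probe is lysate of COS7 cells overexpressing human LULL1; score merges per-feature 667 nm fluorescence with signal-to-noise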
[16] = E. coli growth modulation, two-sided OD650, primary screen, E. coli filamentation project, strain DRC41, 24 h (AID 1093); details: OD650, 24 h, higher = more signal, called active from +8 up or from −8 down;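 also: MC1000 strain lacking acrAB efflux and sulA so SOS filamentation is blocked; test concentration not given here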
[17] = small-molecule microarray binders of probe aLefty2, primary screen, biochemical, biotinylated probe, 635/667 nm fluorescence (AID 1094); details: higher = more signal;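 also: score merges spot fluorescence near 667 nm with spot signal-to-noise ratio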
[18] = tested on: Noggin (protein binding on small-molecule microarray); experiment: Noggin binders on small-molecule microarray, primary screen, biochemical, 635/667 nm fluorescence (AID 1095); details: 635 nm fluorescence, higher = more signal;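 also: score merges 667 nm feature fluorescence with signal to noise over triplicate slides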
[19] = target: Neurogenic locus notch homolog protein 3 (Homo sapiens) (UniProt Q9UM47); experiment: NOTCH3 binders on small-molecule microarray, primary screen, biochemical, 635/667 nm fluorescence (AID 1096); details: NOTCH3 binding, 635 nm fluorescence, higher = more signal
[20] = small-molecule microarray binders of probe aEGFR, primary screen, biochemical, biotinylated probe, 635/667 nm fluorescence (AID 1097); details: higher = more signal;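 also: probe is a biotinylated anti-EGFR antibody binding compounds printed on slides; score combines fluorescence near 667 nm and signal to noise of each spot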

Chain of Pro-neuregulin-1, membrane-bound isoform (Homo sapiens) (Q02297 whole entry, looked up, the tested form may be a part, canonical isoform): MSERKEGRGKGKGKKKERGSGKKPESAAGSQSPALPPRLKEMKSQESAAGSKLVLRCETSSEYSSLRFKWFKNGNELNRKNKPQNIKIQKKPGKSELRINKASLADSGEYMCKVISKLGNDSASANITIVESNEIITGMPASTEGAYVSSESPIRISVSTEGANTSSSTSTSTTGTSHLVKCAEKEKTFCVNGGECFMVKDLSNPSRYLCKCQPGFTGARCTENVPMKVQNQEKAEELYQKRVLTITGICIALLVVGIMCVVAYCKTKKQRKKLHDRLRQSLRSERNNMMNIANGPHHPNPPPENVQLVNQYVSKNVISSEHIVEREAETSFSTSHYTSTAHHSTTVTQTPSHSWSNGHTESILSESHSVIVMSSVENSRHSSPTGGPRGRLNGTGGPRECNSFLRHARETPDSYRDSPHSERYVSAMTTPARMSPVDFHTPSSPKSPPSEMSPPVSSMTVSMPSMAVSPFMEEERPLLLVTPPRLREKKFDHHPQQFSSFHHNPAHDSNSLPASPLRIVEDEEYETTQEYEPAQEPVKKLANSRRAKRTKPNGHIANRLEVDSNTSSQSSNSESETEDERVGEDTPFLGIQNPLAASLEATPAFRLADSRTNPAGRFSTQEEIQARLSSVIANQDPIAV
Chain of Torsin-1A-interacting protein 2 (Homo sapiens) (Q8NFQ8 whole entry, looked up): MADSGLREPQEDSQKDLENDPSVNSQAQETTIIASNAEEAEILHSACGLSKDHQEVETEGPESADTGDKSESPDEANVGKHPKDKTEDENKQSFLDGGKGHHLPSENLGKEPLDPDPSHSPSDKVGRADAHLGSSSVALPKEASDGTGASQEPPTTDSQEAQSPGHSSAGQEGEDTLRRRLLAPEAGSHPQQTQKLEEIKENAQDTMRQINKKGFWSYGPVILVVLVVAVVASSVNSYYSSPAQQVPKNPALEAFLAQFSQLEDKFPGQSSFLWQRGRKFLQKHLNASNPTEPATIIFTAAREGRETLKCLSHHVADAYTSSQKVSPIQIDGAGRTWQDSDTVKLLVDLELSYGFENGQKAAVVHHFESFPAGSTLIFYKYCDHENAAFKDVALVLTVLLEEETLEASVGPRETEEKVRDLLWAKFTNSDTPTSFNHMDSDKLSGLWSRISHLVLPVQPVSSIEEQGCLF
Chain of Neurogenic locus notch homolog protein 2 (Homo sapiens) (Q04721 whole entry, looked up, canonical isoform): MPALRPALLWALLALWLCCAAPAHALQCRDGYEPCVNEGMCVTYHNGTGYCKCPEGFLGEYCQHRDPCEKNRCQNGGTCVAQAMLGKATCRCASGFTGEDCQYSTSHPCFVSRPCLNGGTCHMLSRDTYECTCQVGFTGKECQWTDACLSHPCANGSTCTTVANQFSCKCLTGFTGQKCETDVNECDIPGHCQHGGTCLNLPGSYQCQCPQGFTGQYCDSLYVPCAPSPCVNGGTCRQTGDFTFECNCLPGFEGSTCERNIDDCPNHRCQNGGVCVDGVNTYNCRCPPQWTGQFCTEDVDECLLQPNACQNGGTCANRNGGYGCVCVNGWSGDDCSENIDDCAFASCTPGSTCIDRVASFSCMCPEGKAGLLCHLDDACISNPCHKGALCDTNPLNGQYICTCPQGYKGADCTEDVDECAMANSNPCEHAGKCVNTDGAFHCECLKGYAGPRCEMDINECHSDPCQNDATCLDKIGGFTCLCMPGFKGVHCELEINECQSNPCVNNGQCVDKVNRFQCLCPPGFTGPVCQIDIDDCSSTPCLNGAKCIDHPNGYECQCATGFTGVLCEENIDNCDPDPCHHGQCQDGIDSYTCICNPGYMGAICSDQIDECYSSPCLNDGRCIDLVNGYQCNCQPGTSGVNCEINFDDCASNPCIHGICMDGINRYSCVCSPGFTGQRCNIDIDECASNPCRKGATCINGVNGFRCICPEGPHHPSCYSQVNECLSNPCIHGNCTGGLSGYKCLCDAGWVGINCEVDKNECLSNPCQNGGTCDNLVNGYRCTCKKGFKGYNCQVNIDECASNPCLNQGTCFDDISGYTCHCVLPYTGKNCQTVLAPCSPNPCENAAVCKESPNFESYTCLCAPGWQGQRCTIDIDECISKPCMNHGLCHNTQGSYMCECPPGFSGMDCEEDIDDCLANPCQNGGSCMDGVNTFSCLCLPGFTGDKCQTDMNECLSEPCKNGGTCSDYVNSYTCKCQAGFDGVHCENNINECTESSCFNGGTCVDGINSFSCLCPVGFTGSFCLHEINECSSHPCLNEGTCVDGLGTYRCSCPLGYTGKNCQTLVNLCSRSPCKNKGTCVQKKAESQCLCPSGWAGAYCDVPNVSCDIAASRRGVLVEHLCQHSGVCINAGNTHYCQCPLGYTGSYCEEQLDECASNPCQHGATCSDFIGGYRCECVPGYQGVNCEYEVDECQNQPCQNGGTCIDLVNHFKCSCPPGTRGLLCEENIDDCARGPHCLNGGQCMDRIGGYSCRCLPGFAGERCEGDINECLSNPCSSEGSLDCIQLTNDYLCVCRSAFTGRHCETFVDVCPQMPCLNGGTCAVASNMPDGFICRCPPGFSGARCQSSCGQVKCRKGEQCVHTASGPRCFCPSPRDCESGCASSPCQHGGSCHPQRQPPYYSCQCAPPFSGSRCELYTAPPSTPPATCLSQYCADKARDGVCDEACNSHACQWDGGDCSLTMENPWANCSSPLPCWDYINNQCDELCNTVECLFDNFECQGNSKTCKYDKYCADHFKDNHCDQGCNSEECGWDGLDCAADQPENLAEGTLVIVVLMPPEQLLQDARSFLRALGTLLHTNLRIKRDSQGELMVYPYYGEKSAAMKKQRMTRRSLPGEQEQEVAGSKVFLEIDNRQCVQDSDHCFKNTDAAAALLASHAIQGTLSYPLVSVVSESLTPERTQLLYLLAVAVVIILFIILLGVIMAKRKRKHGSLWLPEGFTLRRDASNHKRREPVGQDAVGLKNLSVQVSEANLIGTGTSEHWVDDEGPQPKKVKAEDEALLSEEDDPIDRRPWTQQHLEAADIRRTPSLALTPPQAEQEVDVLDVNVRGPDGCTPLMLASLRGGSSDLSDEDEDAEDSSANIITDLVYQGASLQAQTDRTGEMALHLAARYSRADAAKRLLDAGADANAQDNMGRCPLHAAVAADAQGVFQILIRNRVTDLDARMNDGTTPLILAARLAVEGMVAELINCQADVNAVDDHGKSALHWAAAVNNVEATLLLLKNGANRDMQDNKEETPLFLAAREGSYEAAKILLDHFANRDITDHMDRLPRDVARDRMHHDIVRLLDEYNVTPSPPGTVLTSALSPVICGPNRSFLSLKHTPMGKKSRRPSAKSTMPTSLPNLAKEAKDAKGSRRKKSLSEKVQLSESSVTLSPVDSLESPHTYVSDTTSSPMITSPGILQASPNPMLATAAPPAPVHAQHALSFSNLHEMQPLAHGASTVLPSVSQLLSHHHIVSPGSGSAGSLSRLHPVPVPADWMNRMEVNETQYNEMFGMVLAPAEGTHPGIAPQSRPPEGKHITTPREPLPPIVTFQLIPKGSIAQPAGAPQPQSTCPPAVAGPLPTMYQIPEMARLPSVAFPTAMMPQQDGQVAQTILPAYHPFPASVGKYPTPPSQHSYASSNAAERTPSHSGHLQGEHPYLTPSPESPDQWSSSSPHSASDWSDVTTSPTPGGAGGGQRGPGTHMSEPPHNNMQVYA

Row | Compound | composite z-score [1] | composite z-score [2] | composite z-score [3] | composite z-score [4] | composite z-score [5] | composite z-score [6] | composite z-score [7] | z-score [8] | composite z-score [9] | composite z-score [10] | composite z-score [11] | z-score [12] | z-score [13] | z-score [14] | composite z-score [15] | z-score [16] | composite z-score [17] | composite z-score [18] | composite z-score [19] | composite z-score [20]
1 | C=CC[C@@]1(C(=O)O)N=C(c2ccc(OCCCO)cc2)O[C@@H]1c1ccccc1 | 0.522 | 3.13 | 0.206 | 0.553 | 0.63 | 2.08 | 1.34 | 0.19 (inactive) | -0.55 | 0.212 | 1.11 | 0.639 (inactive) | -2.39 (inactive) | -0.203 (inactive) | 3.22 | 0.572 (inactive) | -0.166 | -0.0356 | -0.645 | -0.315
2 | C=CCNC(=O)[C@@H]1[C@H]2C(=O)O[C@H](c3ccccc3)[C@H](c3ccccc3)N2[C@H](c2ccccc2OCCO)[C@@]12C(=O)N(C(=O)OCCOC)c1ccc(C#CC3=CCCCC3)cc12 | -0.0809 | 0.683 | 0.0496 | 0.586 | -0.0189 | 0.457 | 1.2 | -1.11 (inactive) | 0.206 | -0.178 | 1.54 | 0.363 (inactive) | -0.0834 (inactive) | 3.14 (inactive) | 2.31 | 0.906 (inactive) | -0.205 | 1.34 | 1.15 | -0.0435
3 | COC(=O)C1(Cc2ccccc2)C=C2C(=C(c3ccccc3)C(=O)C2C)CN1 (stereo not given) | 2.22 | 0.0069 | 0.731 | 1.21 | 1.19 | 1.45 | 1.01 | 0.943 (inactive) | 1.87 | 2.63 | -1.24 | -0.175 (inactive) | -0.183 (inactive) | 0.269 (inactive) | 1.29 | -0.749 (inactive) | 1.32 | -1.58 | 0.885 | 1.29
4 | COc1ccc(NC(=O)O[C@H]2[C@H](OC(=O)Nc3ccc4c(c3)OCO4)[C@@H](OC(=O)Nc3ccc4c(c3)OCO4)[C@@H](OC)O[C@@H]2CO)cc1 | 0.157 | -0.0536 | 0.0397 | 0.639 | 0.922 | 1.57 | 1.2 | 6.75 (inactive) | 0.4 | -0.0296 | 1.56 | 1.5 (inactive) | 1.61 (inactive) | -0.31 (inactive) | 3.66 | 1.93 (inactive) | -0.0396 | 0.89 | 1.08 | -0.0953
5 | COc1ccc([Si](C)(C)[C@H]2[C@H](CCn3cc([C@H](O)c4ccccc4)nn3)O[C@@]3(C(=O)N(Cc4ccc(N5CCOC5=O)cc4)c4ccccc43)[C@@H]2C)cc1 | 0.365 | -0.437 | -0.204 | -0.111 | -1.11 | 0.276 | -0.426 | -1.58 (inactive) | -0.757 | -0.236 | -0.562 | 1.75 (inactive) | 1.78 (inactive) | 3.45 (inactive) | -0.241 | 0.28 (inactive) | -0.0713 | -1.49 | -0.865 | -0.227
6 | CC(C)OC(=O)CC(=O)CC(O)c1cccc(C#N)c1 (stereo not given) | 0.424 | 0.995 | -0.0103 | 0.535 | 1.43 | 0.311 | 0.936 | -0.326 (inactive) | 0.494 | -0.452 | 0.864 | -2.17 (inactive) | -0.0003 (inactive) | -1.66 (inactive) | 2.15 | 0.435 (inactive) | 0.237 | -0.412 | 0.753 | 0.0201
7 | NCCCCCCNC(=O)[C@H]1C[C@H]2C(=O)N[C@@H](Cc3ccccc3)C(=O)N2[C@H]1c1ccc(O)cc1 | 0.465 | 0.399 | -0.0334 | 0.0116 | 0.421 | 1.34 | 1.18 | 1.1 (inactive) | 0.377 | -0.196 | 1.11 | -1.8 (inactive) | -0.599 (inactive) | -1.24 (inactive) | 2.45 | 0.933 (inactive) | -0.0824 | 1.07 | 0.272 | -0.0685
8 | C=CC1c2cc(O)c(OC)cc2CCN1Cc1sc2ccccc2c1Cl (stereo not given) | 1.12 | 0.396 | -0.0316 | 0.436 | 1.2 | 1.9 | 1.23 | -0.732 (inactive) | 0.853 | -0.0237 | 0.756 | -1.62 (inactive) | -19.2 (active) | -0.399 (inactive) | 2.49 | -0.368 (inactive) | 0.233 | 0.123 | 0.968 | 0.0673
9 | COc1c(C)cc(-c2cc3c(c(-c4ccccc4)n2)[Si](C(C)C)(C(C)C)OC3)cc1C | -0.0563 | -0.0385 | -0.241 | -0.304 | -0.181 | -0.112 | -1.15 | -0.577 (inactive) | -0.205 | -0.0672 | -0.267 | 0.105 (inactive) | -0.747 (inactive) | -0.275 (inactive) | -0.495 | 0.346 (inactive) | 0.0008 | -0.24 | -0.263 | -0.0262
